High-throughput results from PubChem.
TDP1 cell noCPT: qHTS for Inhibitors of human tyrosyl-DNA phosphodiesterase 1 (TDP1): qHTS in cells in absence of CPT; DT40 Tdp1-/- hTDP1 cells, no CPT, ATP luminescence, 48 h; Potency, µM (titrated, usually from 46.2 µM), without a hit: at the highest dose activity change, negative = growth inhibition, most hits filed as inhibitors; hit rate 15% among 420,000; AID 686978, 2013; further: potency means the concentration at half of the fitted maximal effect; nearly all actives have a fitted effect of over 55% in size
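Growth of hTDP1-complemented DT40 Tdp1-knockout cells is measured by ATP luminescence after at least 48 hr compound exposure at 37 °C, with DMSO substituting for the 20 nM CPT used in the parallel screen.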
TDP1 cell CPT: growth inhibition of DT40 Tdp1-/-;hTDP1 cells with camptothecin (screen for TDP1 inhibitors); chicken DT40 Tdp1-/-;hTDP1 cells + 20 nM CPT, ATP luminescence, 48 h; Potency, µM (highest dose often 46.2 µM), for the others: top-dose activity change, negative = growth inhibition, hits mostly inhibitors; hit rate 12% among 420,000; further: potency means the concentration at half of the fitted maximal effect; nearly all actives have a fitted effect of over 55% in size
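Cell growth measured by CellTiter-Glo luminescence after a minimum 48 h, 37 C compound exposure with 20 nM CPT in Tdp1-knockout DT40 cells stably expressing hTDP1, seeded 400/well; qHTS titration format.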
ELG1 DNA repair: inhibitors of ELG1-dependent DNA repair in HEK293T cells; HEK293T ELG1-luciferase reporter, luminescence, 16 h; DNA damage induced by 5-fluorouridine; Potency, µM (top dose mostly 46.1 µM), without a hit: at the highest dose activity change, negative = inhibition, actives largely listed as inhibitors; hit rate 2.3% among 330,000; AID 504467; further: potency means the concentration at half of the fitted maximal effect; nearly all actives have a fitted effect of over 55% in size
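5-Fluorouridine DNA damage + compound/DMSO, 2,000 cells/well, 16 h, 37 °C/5% CO2. ONE-Glo, 30 min RT, luminescence. Readout = decrease in reporter signal.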
VP16 counter: counter-screen for ROR gamma inhibitors: Gal4-VP16 reporter | Drosophila S2 Gal4-VP16 UAS-luciferase, luminescence, 20 h | Potency, µM (series often up to 53.6 µM), for inactives: at the highest dose activity, negative = inhibition, most hits filed as inhibitors | hit rate 3.5% among 310,000 | AID 2546;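 further: Gal4-VP16 expression switched on by copper sulfate through the metallothionein promoter; potency means the concentration at half of the fitted maximal effect; nearly all actives have a fitted effect of over 50% in size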
IL1B secr inh: inflammasome signaling inhibition, IL-1 beta readout; THP-1 LPS/ATP IL-1B secretion, AlphaLISA, 16 h; active compounds read low; activity change, % at 57.5 µM; hit rate 4.7% among 360,000; AID 743279; in the data active means activity change below about -50%; inconclusive means mostly about -30% to -49%
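THP-1 cells pretreated 1 hr with compounds (up to 57.5 uM final), then stimulated with LPS (250 ng/mL final) plus ATP (1.25 mM final); secreted IL-1B measured by AlphaLISA after 16 hr, decreased signal indicating inhibition.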
RORgamma inh: blocks mouse ROR gamma transcriptional activity. P51450. Drosophila S2 Gal4-RORgamma UAS-luciferase reporter, 20 h. Potency, µM (titrated, usually from 53.6 µM), inactives show at the top dose activity change, negative = inhibition, most hits filed as inhibitors. hit rate 5.4% among 310,000. AID 2551; further: potency means the concentration at half of the fitted maximal effect; nearly all actives have a fitted effect of over 60% in size
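Read-out: Photinus luciferase luminescence; inhibitors lower reporter signal. Insect Schneider cells with Gal4-ROR gamma fusion under metallothionein promoter, UAS reporter; 700 uM final copper sulfate induction, 20 hr, ambient temperature.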
ELG1 FLuc counter: luciferase inhibition in cell-free luciferin readout for ELG1 hits | hit rate 3% among 350 | shares compounds with ELG1 DNA repair | Potency, µM (titrated, usually from 46.1 µM), for the others: at the top dose activity change, negative = inhibition, actives largely listed as inhibitors | cell-free firefly luciferase luminescence counter-screen, ViewLux | AID 624247; further: potency means the concentration at half of the fitted maximal effect
ELG1-Luc inh: confirmation of human ELG1-dependent DNA repair inhibitors; HEK293T ELG1-luciferase levels, luminescence; cells co-treated with 5-fluorouridine; Potency, µM (top dose mostly 46.1 µM), inactives show at the top dose activity change, negative = inhibition, hits mostly inhibitors; hit rate 68% among 670; shares compounds with ELG1 DNA repair; AID 624248; further: potency means the concentration at half of the fitted maximal effect; nearly all actives have a fitted effect of over 55% in size
Target sequence (Q96QE3 whole entry, looked up): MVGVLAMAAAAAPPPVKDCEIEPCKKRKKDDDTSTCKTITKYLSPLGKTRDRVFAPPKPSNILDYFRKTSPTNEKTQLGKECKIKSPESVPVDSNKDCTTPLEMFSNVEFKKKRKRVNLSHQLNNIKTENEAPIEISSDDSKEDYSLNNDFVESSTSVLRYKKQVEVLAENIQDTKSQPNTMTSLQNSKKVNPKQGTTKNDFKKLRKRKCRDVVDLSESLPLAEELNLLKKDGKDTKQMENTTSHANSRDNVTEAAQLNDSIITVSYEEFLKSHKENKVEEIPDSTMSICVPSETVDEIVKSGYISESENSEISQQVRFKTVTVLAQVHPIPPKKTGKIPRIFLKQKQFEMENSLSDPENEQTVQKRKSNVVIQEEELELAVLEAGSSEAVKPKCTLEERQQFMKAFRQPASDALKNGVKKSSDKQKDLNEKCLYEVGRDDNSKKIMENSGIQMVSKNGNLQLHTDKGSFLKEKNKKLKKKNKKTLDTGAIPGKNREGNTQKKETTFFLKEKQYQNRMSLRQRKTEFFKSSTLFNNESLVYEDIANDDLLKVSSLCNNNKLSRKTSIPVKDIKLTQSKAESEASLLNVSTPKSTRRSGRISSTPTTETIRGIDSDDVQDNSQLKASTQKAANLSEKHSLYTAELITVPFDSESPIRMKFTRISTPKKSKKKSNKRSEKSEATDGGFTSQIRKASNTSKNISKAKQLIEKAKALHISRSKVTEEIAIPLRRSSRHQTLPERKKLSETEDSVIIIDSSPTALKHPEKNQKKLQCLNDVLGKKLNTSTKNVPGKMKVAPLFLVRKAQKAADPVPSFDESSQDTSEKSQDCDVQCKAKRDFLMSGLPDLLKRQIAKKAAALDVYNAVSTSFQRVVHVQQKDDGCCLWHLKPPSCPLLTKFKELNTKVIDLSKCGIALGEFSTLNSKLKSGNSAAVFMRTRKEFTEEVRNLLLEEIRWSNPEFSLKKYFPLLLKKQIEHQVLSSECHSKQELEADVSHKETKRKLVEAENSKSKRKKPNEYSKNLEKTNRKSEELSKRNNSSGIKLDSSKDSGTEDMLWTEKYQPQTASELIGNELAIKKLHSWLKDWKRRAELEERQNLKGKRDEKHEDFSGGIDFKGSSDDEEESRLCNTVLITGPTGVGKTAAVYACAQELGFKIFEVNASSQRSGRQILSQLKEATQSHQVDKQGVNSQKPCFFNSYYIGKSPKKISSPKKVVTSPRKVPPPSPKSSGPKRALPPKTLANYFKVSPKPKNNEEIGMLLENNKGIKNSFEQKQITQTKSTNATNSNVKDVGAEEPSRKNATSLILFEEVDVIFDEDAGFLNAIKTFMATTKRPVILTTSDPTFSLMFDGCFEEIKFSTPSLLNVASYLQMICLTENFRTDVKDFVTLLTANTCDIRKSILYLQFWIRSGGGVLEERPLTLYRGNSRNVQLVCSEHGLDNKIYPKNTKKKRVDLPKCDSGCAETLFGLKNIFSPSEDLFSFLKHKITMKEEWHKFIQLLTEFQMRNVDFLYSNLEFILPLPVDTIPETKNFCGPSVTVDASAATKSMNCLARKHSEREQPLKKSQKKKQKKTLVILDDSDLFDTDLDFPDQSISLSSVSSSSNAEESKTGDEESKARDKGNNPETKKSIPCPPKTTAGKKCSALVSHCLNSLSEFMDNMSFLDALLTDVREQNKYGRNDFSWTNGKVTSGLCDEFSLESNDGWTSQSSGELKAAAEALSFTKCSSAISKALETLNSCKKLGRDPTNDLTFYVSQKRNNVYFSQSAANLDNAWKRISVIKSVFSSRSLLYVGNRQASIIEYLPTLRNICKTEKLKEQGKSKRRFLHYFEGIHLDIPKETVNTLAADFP
ELG1 MMS Luc: MMS-stimulated human ELG1 repair inhibition, confirmed. shares compounds with ELG1 DNA repair. HEK293T luciferase-tagged ELG1 level, MMS stimulated. Potency, µM (titrated, usually from 46.1 µM), for the others: top-dose activity change, negative = inhibition, hits mostly inhibitors. hit rate 53% among 670. AID 624249; further: potency means the concentration at half of the fitted maximal effect; nearly all actives have a fitted effect of over 60% in size
ELG1 5FU viab: confirmation of ELG1 repair inhibitors: viability with 5FU | AID 624250 | Potency, µM (series often up to 46.1 µM), for the others: at the top dose activity change, negative = viability loss, hits mostly cytotoxic | 670 tested, under 10 active | cell viability with 5-FU, ELG1-dependent repair | shares compounds with ELG1 DNA repair;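 further: ELG1-luc HEK293T cells cotreated with 5-fluorouridine at 10 µM final; potency means the concentration at half of the fitted maximal effect; viability measured 16 h after compound addition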
ELG1 MMS viab: confirmation of ELG1 repair inhibitors: viability with MMS | AID 624251 | Cell viability with MMS, ELG1-dependent DNA repair | hit rate 33% among 670 | Potency, µM (top dose mostly 46.1 µM), inactives show at the highest dose activity change, negative = viability loss, usual class: cytotoxic | shares compounds with ELG1 DNA repair;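 further: ELG1-luc HEK293T cells co-treated with 10 µM MMS; potency means the concentration at half of the fitted maximal effect; viability read 16 h after compound addition; nearly all actives have a fitted effect of over 60% in size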
Cell viab unstim: unstimulated viability counter-screen for ELG1 repair hits | shares compounds with ELG1 DNA repair | cell viability counter-screen, unstimulated, luminescence | Potency, µM (highest dose often 45.9 µM), for inactives: top-dose activity change, negative = loss of viability, hits mostly cytotoxic | hit rate 8% among 900;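 further: potency means the concentration at half of the fitted maximal effect; compound exposure lasted 16 hours before reading; nearly all actives have a fitted effect of over 55% in size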
FLuc biochem: firefly luciferase inhibition counter-screen; hit rate 10% among 350; purified firefly luciferase, luminescence counter-screen; Potency, µM (doses to about 57.5 µM), for inactives: at the top dose activity, negative = inhibition, most hits filed as inhibitors; AID 624253; shares compounds with ELG1 DNA repair; further: potency means the concentration at half of the fitted maximal effect
The depositor's hits bear a star; ? = inconclusive; / = not tested or not shown; [ ] = another dose, or the depositor's remark. The list is not random: actives were taken first. Their share in the collection is about 21%. Unless noted, the call rests on the fitted dose curve; in most records, active means well fitted curve in the direction sought with a large enough effect; inconclusive means small, poorly fitted or top-dose-only effect, or another doubt; inactive means no such curve, though single readings can be large; an effect the other way counts as inactive or inconclusive. On the % scale 0 is the no-effect control and ±100 the full control effect.

SMILES	TDP1 cell noCPT	TDP1 cell CPT	ELG1 DNA repair	VP16 counter	IL1B secr inh	RORgamma inh	ELG1-Luc inh	ELG1 MMS Luc	ELG1 5FU viab	ELG1 MMS viab	Cell viab unstim	others
CCC(C)[C@H]1CNCCN1CCc1cc(C(F)(F)F)cc(C(F)(F)F)c1 (some centres not stated)	18.4µM*	?	3.55µM*	/	-66.1*	/	-8.6%	22.3µM*	?	22.3µM*	?
CC1CN(Cc2cccn2-c2ncccn2)Cc2cc(Cl)ccc2O1 (configuration not stated)	?	14.1%[9.04 µM]	/	/	/	/	/	/	/	/	/
COc1cc2[nH]c(=O)n(CCCCCC(=O)N3CCN(c4ccccc4)CC3)c(=O)c2cc1OC	16.4µM*	20.6µM*	16.4µM*	/	-13.9	32.4%[0.365 µM]	12.6µM*	15.8µM*	8.1%	?	?	ELG1 FLuc counter=?;FLuc biochem=-17.7%
COc1ccc(C(=O)c2ccc(Br)cc2)cc1	-17.0%	-3.9%	1.16µM*	-18.4%	-18.1	34.2%	43.4%	0.0%	2.2%	-16.7%	6.6%
COC(=O)c1ccc2c(=O)n(CCCCCC(=O)N3CCN(c4ccccc4)CC3)c(=O)[nH]c2c1	10.3µM*	18.4µM*	7.31µM*	-29.6%	-17.7	-3.4%	8.89µM*	7.92µM*	?	9.97µM*	19.9µM*	ELG1 FLuc counter=22.3µM*;FLuc biochem=-2.3%
CSc1nc(N)nc2c1ncn2CC(=O)N1CCN(Cc2c(C)cc(C)cc2C)CC1	0.82µM*	1.84µM*	2.31µM*	/	37.3	/	?	0.705µM*	2.1%	1.25µM*	?
CC(=O)c1cccc(NC(=O)COc2cc3oc(=O)c(CC(C)O)c(C)c3cc2Cl)c1 (configuration not stated)	20.6µM*	?	4.11µM*	-9.8%	-0.9	-25.4%	6.28µM*	22.3µM*	?	0.2%	?
CCOC(=O)c1c(C)nc2sc3c(=O)n(-c4ccc(C)cc4)cnc3c2c1-c1ccc(OC)cc1	-11.1%	-8.9%	-9.6%	-4.3%	14.4	0.8%	/	/	/	/	/
O=c1nc(-c2ccccc2)nc(-c2ccccc2)[nH]1	?	-0.3%	-4.5%	-1.7%	13.4	6.1%	/	/	/	/	/
O=C(c1ccccc1)N1CCN(C(=O)C2CC2)CC1	2.2%	7.5%	9.3%	1.9%	-3.0	-30.3%	/	/	/	/	/
Cc1cccc(-n2c(N)c(-c3nc4ccccc4n3C)c3nc4ccccc4nc32)c1	?	?	1.84µM*	5.01µM*	18.6	2.82µM*	2.23µM*	5.4%	?	-3.9%	?
O=C(Nc1ccccc1)C1=C(Nc2ccccc2)CSC1	-10.6%	-21.0%	/	/	-22.4	/	/	/	/	/	/
Cn1c(=O)cnc2cnc(Oc3ccccc3)nc21	-12.9%	1.7%	/	8.9%	/	14.0%	/	/	/	/	/
CCCCn1c(SCC(=O)Nc2nnc(CC)s2)nc2c1c(=O)n(C)c(=O)n2C	11.6µM*	23.1µM*	2.51µM*	-0.2%	0.5	12.3%	?	11.4%	-13.7%	?	?
COc1ccc2c(C)cc(SCC(=O)N3CCOCC3)nc2c1	-5.7%	4.3%	-10.7%	-1.9%	-22.3	1.7%	/	/	/	/	?	ELG1 FLuc counter=141.5%;FLuc biochem=?
CC(=O)N1CCN(CC(=O)Nc2ccccc2C(=O)Nc2ccccc2)CC1	3.8%	0.1%	?	/	-24.0	/	3.53µM*	43.4%	?	-2.1%	-0.9%
Cc1nc2c(-c3ccc(F)cc3)c(C)nn2c(C)c1CCC(=O)Nc1ccc(F)cc1F	-20.7%	-19.2%	4.8%	-4.7%	-16.6	-35.8%	/	/	/	/	/
O=C(/C=C\c1cn(-c2ccccc2)nc1-c1ccc2c(c1)OCCO2)N1CCOCC1	10.3µM*	?	3.26µM*	-1.8%	-22.2	11.4%	1.58µM*	?	?	?	-8.4%
O=C(Nc1ccc(N2CCOCC2)cc1)c1cccc(S(=O)(=O)N2CCCCCC2)c1	0.9%	-27.2%	3.26µM*	2.0%	41.3	-28.5%	?	7.91µM*	-0.6%	7.91µM*	?
CC(CCC(=O)O)C1CCC2C3CC[C@H]4CC(O)CC[C@@]4(C)C3CC[C@@]12C (some centres not stated)	9.5%	-7.7%	/	-24.7%	/	-2.9%	/	/	/	/	/
O=[N+]([O-])c1cccc(S(=O)(=O)N2CN(c3ccc(Br)cc3)c3nc4ccccc4nc32)c1	-5.4%	-4.3%	4.7%	/	4.0	/	/	/	/	/	/
Cc1ccc(NC(=O)CSc2nc3ccc(NC(=O)c4cccs4)cc3s2)cc1	?	-25.9%	/	/	/	/	/	/	/	/	/
Cc1ccc(C(=O)N2CCC(Cc3ccccc3)CC2)cc1[N+](=O)[O-]	?	?	?	-10.3%	-29.9	?	/	/	/	/	/
